Assay results taken from PubChem BioAssay (Tox21).
“And” between values parts separate entries of the source, which are not always exact repeats. Identical values can stand only once. Results filed as inconclusive are left out. A call without a number means that no potency is given here. Some compounds were tested as several samples or in several runs, with calls that do not always agree. The source made the active and inactive calls. The call rests on the fitted dose curve; in most records, active means well fitted cell-killing curve with a large enough effect in the repeat runs; inconclusive means weak or mixed curves, or effect the other way; inactive means flat fitted curve, though single readings scatter.

Experiment: qHTS assay to identify small molecule agonists of the androgen receptor (AR) signaling pathway in the presence of an antagonist - cell viability counter screen (AID 1259379); further: nearly all actives have a fitted effect of over 25% in size
Details: MDA-kb2 viability, CellTiter-Fluor, 16 h; series mostly up to 92.4 µM
Procedure, shortened: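 Counter screen for cell viability run in parallel with the AR agonist-mode luciferase assay. MDA-kb2 cells were co-treated with nilutamide (3.0uM final) and compounds, then incubated 16 hr at 37C, and CellTiter-Fluor fluorescence was measured.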
Potency means the concentration at half of the fitted maximal effect.

| SMILES | Potency |
| --- | --- |
| COc1ccc(OC(F)(F)F)cc1CN[C@H]1CCCN[C@H]1c1ccccc1 | 48.6 µM (active) |
| CCCC[P+](CCCC)(CCCC)CCCC | 60.9 µM (active) and 62.3 µM (active) and 61.1 µM (active) |
| Oc1ccccc1 | inactive |
| CC/C(=C(\c1ccccc1)c1ccc(OCCN(C)C)cc1)c1ccccc1 | 69 µM (active) and 48.9 µM (active) and 48.6 µM (active) |
| C1CCC(C(CC2CCCCN2)C2CCCCC2)CC1 (centres undefined) | 29.8 µM (active) |
| O=c1[nH]cc(F)c(=O)[nH]1 | inactive |
| Nc1ccc(O)c([N+](=O)[O-])c1 | 27.3 µM (active) |
| CN1CCC[C@H]1c1cccnc1 | inactive |
| NC(=O)n1c(O)c(C(=O)c2cccs2)c2cc(Cl)ccc21 | 29.8 µM (active) |
| OC[C@H]1O[C@H](O[C@]2(CCl)O[C@H](CCl)[C@@H](O)[C@@H]2O)[C@H](O)[C@@H](O)[C@H]1Cl | inactive |
| Cn1c(=O)c2c(ncn2C)n(C)c1=O | 55.1 µM (active) and inactive |
| CC1(C)S[C@@H]2[C@H](NC(=O)[C@H](N)c3ccccc3)C(=O)N2[C@H]1C(=O)O | inactive |
| F[B-](F)(F)F | inactive |
| O=C(Nc1ncc([N+](=O)[O-])s1)c1cccs1 | 26.6 µM (active) |
| Cc1ccc(S(=O)(=O)O)cc1 | inactive |
| CC(=O)C(=O)O | inactive |
| C/C=C/C=C/C(=O)O | inactive |
| O=C1c2c(O)cccc2Cc2cccc(O)c21 | inactive |
| CN[C@H]1CC[C@@H](c2ccc(Cl)c(Cl)c2)c2ccccc21 | inactive |
